The list is not random: actives were taken first. Their share in the collection is about 17%.
HepG2 tox – qHTS for Inhibitors of TGF-b: Cytotox Counterscreen; HepG2 CAGA-GFP viability, ATP luminescence, 18 h; AID 588856, 2011; actives 0.76% (n = 410,000); Potency, µM (titrated, usually from 46.1 µM), inactives show top-dose activity change, negative = cytotoxicity, most hits filed as cytotoxic
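CellTiter-Glo luminescence gave cytotoxicity after 18 hours at 37 degrees C. The cells were HepG2 CAGA-GFP in 1% FBS DMEM, stimulated with 500 pg/mL TGF-beta after compound addition. %Activity was normalised to no-cell wells (complete cell-killing) and DMSO (no toxicity), and curves were fitted and classified.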
TDP1 cell noCPT – qHTS for Inhibitors of human tyrosyl-DNA phosphodiesterase 1 (TDP1): qHTS in cells in absence of CPT. AID 686978, 2013. actives 15% (n = 420,000). DT40 Tdp1-/- hTDP1 cells, no CPT, ATP luminescence, 48 h. Potency, µM (titrated, usually from 46.2 µM), for the others: top-dose activity change, negative = growth inhibition, usual class: inhibitors; further: on the % scale 0 is the no-effect control and ±100 the full control effect; nearly all actives have a fitted effect of over 55% in size
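Growth kinetics read by CellTiter-Glo luminescence after ≥48 hr at 37 °C. Cells: DT40 Tdp1-/- stably carrying human TDP1, 400 per well, compound exposure in the absence of CPT (DMSO vehicle).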
TDP1 cell CPT – qHTS for Inhibitors of human tyrosyl-DNA phosphodiesterase 1 (TDP1): qHTS in cells in presence of CPT; chicken DT40 Tdp1-/-;hTDP1 cells + 20 nM CPT, ATP luminescence, 48 h; Potency, µM (top dose mostly 46.2 µM), inactives show top-dose activity change, negative = growth inhibition, most hits filed as inhibitors; actives 12% (n = 420,000); further: on the % scale 0 is the no-effect control and ±100 the full control effect; nearly all actives have a fitted effect of over 55% in size
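Chicken DT40 Tdp1-/- cells stably complemented with human TDP1 were seeded at 400 cells/well in medium containing 20 nM camptothecin, exposed to pin-transferred compounds, and grown at 37 °C for at least 48 hr. Viability was read as ATP luminescence.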
HT1080 IDH1KD tx – qHTS for induction of synthetic lethality in tumor cells producing 2HG: qHTS for the HT-1080-IDH1KD cell line | Potency, µM (titrated, usually from 46.1 µM), inactives show at the highest dose activity, negative = toxicity, usual class: cytotoxic | HT-1080 IDH1 knockdown viability, ATP luminescence, 48 h | actives 2% (n = 360,000);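 further: 0% = DMSO wells and -100% = cell-free medium wells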
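Cytotoxicity counter-line: IDH1KD HT-1080, 48 h, CellTiter-Glo. Curves classed by r2, magnitude and activity.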
HT1080-NT tox – qHTS for induction of synthetic lethality in tumor cells producing 2HG: qHTS for the HT-1080-NT fibrosarcoma cell line. actives 1.6% (n = 360,000). HT-1080-NT fibrosarcoma viability, CellTiter-Glo ATP luminescence, 48 h. Potency, µM (top dose mostly 46.1 µM), for inactives: at the highest dose activity, negative = less viability, actives largely listed as cytotoxic. AID 686970, 2013;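 further: NT is the 2HG producing partner of a matched IDH1 knockdown line; 0% = DMSO-treated cells and -100% = media-only wells without cells; nearly all actives have a fitted effect of over 55% in size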
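Viability by CellTiter-Glo luminescence after 48 h compound exposure at 37C of HT-1080-NT cells (750/well, RPMI, 5% FBS). % activity scaled between DMSO wells and medium-only wells, then curve-fitted and categorized by curve class.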
TGFb inhibitor – qHTS for Inhibitors of TGF-b; HepG2 CAGA-GFP TGF-b/SMAD3 reporter, GFP fluorescence, 18 h; TGF-beta stimulated, 500 pg/mL final; Potency, µM (titrated, usually from 46.1 µM), for inactives: at the highest dose activity, negative = inhibition, usual class: inhibitors; actives 1.2% (n = 410,000); AID 588855, 2011; further: on the % scale 0 is the no-effect control and ±100 the full control effect; nearly all actives have a fitted effect of over 65% in size
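Using HEPG2 CAGA-GFP reporter cells at 1000 cells/well, we pinned test compounds, stimulated with recombinant TGF-beta (500 pg/mL final) and measured total well GFP after 18 h.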
Active calls of the source: *; [ ] = another dose, or the depositor's remark. The call rests on the fitted dose curve; in most records, active means well fitted curve in the direction sought with a large enough effect; inconclusive means small, poorly fitted or top-dose-only effect, or another doubt; inactive means no such curve, though single readings can be large; an effect the other way counts as inactive or inconclusive. Potency means the concentration at half of the fitted maximal effect.

For CC1CC(C)(C)CC2(C1)NC(=O)N(CC(=O)Nc1ccc3c(c1)OCO3)C2=O (configuration not stated) the results were HepG2 tox -18%, TDP1 cell noCPT -11%, TDP1 cell CPT 4%, HT1080 IDH1KD tx 1%, HT1080-NT tox 5% and TGFb inhibitor -10%.
COCCn1c(=O)[nH]c2cc(C(=O)N3CCN(c4ccc(Cl)cc4)CC3)ccc2c1=O was read as HepG2 tox -15%, TDP1 cell noCPT 6.5µM*, TDP1 cell CPT 5.8µM*, HT1080 IDH1KD tx -10%, HT1080-NT tox 4% and TGFb inhibitor 5%.
For COc1cccc(N2CCN(S(=O)(=O)c3ccc(-c4coc(C)n4)cc3)CC2)c1 the results were HepG2 tox -19%, TDP1 cell noCPT 21µM*, TDP1 cell CPT inconclusive, HT1080 IDH1KD tx -1%, HT1080-NT tox inconclusive and TGFb inhibitor inconclusive.
O=C(N/C(=N\O)c1ccccc1)Nc1ccc(Cl)cc1 was read as HepG2 tox 1%, TDP1 cell noCPT -21%, TDP1 cell CPT -11%, HT1080 IDH1KD tx 2%, HT1080-NT tox 8% and TGFb inhibitor 5%.
`O=C(NNC1CC(=O)N(c2ccc(Cl)cc2)C1=O)c1ccco1` (configuration not stated) gave HepG2 tox 12%, TDP1 cell noCPT 4%, TDP1 cell CPT 9%, HT1080 IDH1KD tx 6%, HT1080-NT tox 4% and TGFb inhibitor 18%.
`Cc1cccc(CNC(=O)c2ccc3c(c2)N(C)C(=O)C2CCCCN32)c1` (configuration not stated) gave HepG2 tox -26%, TDP1 cell noCPT inconclusive, TDP1 cell CPT 13µM* and TGFb inhibitor 32%.
For COc1cc(C)ccc1OC(C)C(=O)Nc1ccc(N2CCCCC2)cc1 (configuration not stated) the results were HepG2 tox -14%, TDP1 cell noCPT 13µM*, TDP1 cell CPT inconclusive, HT1080 IDH1KD tx 12%, HT1080-NT tox 4% and TGFb inhibitor -3%.
`Cc1cc(C(=O)CSc2nnc(-c3ccc(F)cc3)o2)c(C)n1CC1CCCO1` (configuration not stated) gave HepG2 tox -3%, TDP1 cell noCPT 21µM*, TDP1 cell CPT inconclusive, HT1080 IDH1KD tx -5%, HT1080-NT tox -10% and TGFb inhibitor -15%.
For CCOc1ccc(S(=O)(=O)NCC(=O)OCc2nnc(-c3ccccc3)o2)cc1 the results were HepG2 tox 8%, TDP1 cell noCPT -24%, TDP1 cell CPT -13%, HT1080 IDH1KD tx 7%, HT1080-NT tox 3% and TGFb inhibitor 29%.
For CN(C)CCN(Cc1ccco1)C(=O)c1cc2c(s1)-c1ccccc1OC2 the results were HepG2 tox 13µM*, TDP1 cell noCPT 16µM*, TDP1 cell CPT 16µM* and TGFb inhibitor inconclusive.
For O=C(NCCc1ccc(Cl)cc1)c1cc(S(=O)(=O)N2CCCCC2)c[nH]1 the results were HepG2 tox -74%, TDP1 cell noCPT 9.2µM*, TDP1 cell CPT 23µM*, HT1080 IDH1KD tx -17%, HT1080-NT tox 5% and TGFb inhibitor inconclusive.
Screening COCCNC(=O)c1cnc2sc(N3CCCCC3)nn2c1=O returned HepG2 tox -4%, TDP1 cell noCPT -4%, TDP1 cell CPT 1% and TGFb inhibitor -26%.
`COc1ccc(CNC(=O)COC(=O)c2cccn2C)cc1` gave HepG2 tox -48%, TDP1 cell noCPT 13%, TDP1 cell CPT 16%, HT1080 IDH1KD tx -5%, HT1080-NT tox -1% and TGFb inhibitor 4%.
Cn1c(SCC(=O)Nc2ccccc2Br)nnc1-c1cnccn1 was read as HepG2 tox 10%, TDP1 cell noCPT 18%, TDP1 cell CPT -2%, HT1080 IDH1KD tx 9%, HT1080-NT tox 5% and TGFb inhibitor -3%.
CSc1ccc(CN(C)CC(=O)Nc2c(F)cccc2F)cc1 was read as HepG2 tox 4%, TDP1 cell noCPT inconclusive, TDP1 cell CPT 21µM*, HT1080 IDH1KD tx -1%, HT1080-NT tox -4% and TGFb inhibitor -13%.
`Cc1[nH]n(-c2ccc([N+](=O)[O-])cc2)c(=O)c1C=NCCN1CCN(C(=O)c2ccc(F)cc2)CC1` gave HepG2 tox -2%, TDP1 cell noCPT 2%, TDP1 cell CPT -5%, HT1080 IDH1KD tx 3%, HT1080-NT tox 2% and TGFb inhibitor 22%.
Screening Cc1ccc(C)c(-c2ccc(=O)n(Cc3c(F)cccc3Cl)n2)c1 returned HepG2 tox -31%, TDP1 cell noCPT inconclusive, TDP1 cell CPT inconclusive, HT1080 IDH1KD tx 0%, HT1080-NT tox 0% and TGFb inhibitor inconclusive.
`O=C(Nc1ccc2ncccc2c1)Nc1ccc2ncccc2c1` gave HepG2 tox -6%, TDP1 cell noCPT 8.2µM*, TDP1 cell CPT 21µM*, HT1080 IDH1KD tx 9%, HT1080-NT tox 6% and TGFb inhibitor 4%.
CCN(C(=O)CSc1nnc(NCCOC)s1)c1c(N)n(Cc2ccccc2)c(=O)[nH]c1=O was read as HepG2 tox 7%, TDP1 cell noCPT 1%, TDP1 cell CPT 2%, HT1080 IDH1KD tx 5%, HT1080-NT tox 5% and TGFb inhibitor 6%.
For O=C(NC1CC1)c1cccc(NC(=O)C2CCCCC2)c1 the results were HepG2 tox -21%, TDP1 cell noCPT -28%, TDP1 cell CPT -5%, HT1080 IDH1KD tx 4%, HT1080-NT tox 1% and TGFb inhibitor -4%.
For CCN1CCN(c2nc(-c3ccccc3)c3ccccc3n2)CC1 the results were HepG2 tox -11%, TDP1 cell noCPT inconclusive, TDP1 cell CPT inconclusive, HT1080 IDH1KD tx inconclusive, HT1080-NT tox 13µM* and TGFb inhibitor -23%.
For Fc1cccc(CCN2CCN=C2Nc2ccccc2)c1 the results were HepG2 tox -8%, TDP1 cell noCPT -11%, TDP1 cell CPT 0%, HT1080 IDH1KD tx -2%, HT1080-NT tox -1% and TGFb inhibitor inconclusive.
For COc1cc2c(cc1OC)C(Cc1ccc(O)cc1)N(C)CC2 (configuration not stated) the results were HepG2 tox -17%, TDP1 cell noCPT -4%, TDP1 cell CPT -4%, HT1080 IDH1KD tx 2%, HT1080-NT tox -1% and TGFb inhibitor 7%.
`O=C(Cc1cc(=O)[nH][nH]1)N/N=C/c1cccc(Cl)c1Cl` gave HepG2 tox 5%, TDP1 cell noCPT 24%, TDP1 cell CPT -5%, HT1080 IDH1KD tx -1%, HT1080-NT tox 7% and TGFb inhibitor 2%.

From PubChem
